Consider 18 molecules from PubChem BioAssay.

Assay [1] is described as follows: E. coli DRC41 culture turbidity changes, primary screen, E. coli filamentation inducer project, strain DRC41, OD650, 48 h (AID 1152).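 Note: E. coli MC1000 strain DRC41 lacking acrAB efflux pump and sulA.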 As to conditions: E. coli DRC41 (acrAB sulA), higher = more signal, called active from +8 up or from −8 down.
Assay [2] can be described thus: small-molecule binders of probe aLefty1, primary screen, biochemical, small-molecule microarray, 635/667 nm fluorescence (AID 1153).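 Note: score merges spot fluorescence with signal-to-noise ratio from the scanned slide images.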 Particulars: higher = more signal.
The nature of assay [3]: PSAC antagonists in infected red cells, primary screen, cell-based, P. falciparum Indochina, OD700, 1 h (AID 1154). Particulars: P. falciparum Indochina infected RBC osmotic lysis, higher = more signal, called active from +8 up or from −8 down.
A short description of assay [4]: PSAC antagonists in infected red cells, primary screen, cell-based, P. falciparum Indochina, OD700, 2 h (AID 1155).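 Note: lysis reports solute entry through the parasite surface anion channel PSAC; channel blockers reduce lysis of infected cells.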 Particulars: P. falciparum Indochina infected erythrocytes, osmotic lysis OD700; higher = more signal, called active from +8 up or from −8 down.
Assay [5] is described as follows: osmotic lysis modulators in infected erythrocytes, primary screen, PSAC antagonist project, cell-based, P. falciparum Indochina, OD700, 3 h (AID 1156). Particulars: higher = more signal, called active from +8 up or from −8 down.
Assay [6] in a line: PSAC antagonists in infected red cells, primary screen, cell-based, P. falciparum Indochina, OD700, 18 h (AID 1157). As to conditions: P. falciparum Indochina infected erythrocytes, osmotic lysis OD700, 18 h; higher = more signal, called active from +8 up or from −8 down.
Assay [7] in a line: modulators of S6 phosphorylation in cells, primary screen, cell-based, A549, cytoblot, luminescence, serum-stimulated (AID 1158).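 Note: serum-stimulated A549 lung adenocarcinoma cells; signal is phosphorylated S6 detected by cytoblot immunostaining with HRP secondary.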 Particulars: A549 phospho-S6 cytoblot, 5 h, higher = more signal.
Assay [8] deals with NADPH oxidase 2 (Homo sapiens) (UniProt P04839). In words: NOX2-dependent H2O2 signal modulators, primary screen, NOX inhibitor project, cell-based, HEK293-NOX2, PMA-stimulated, Amplex Red fluorescence (AID 1159). Note: test concentration not given here. As to conditions: 45 min, higher = more signal, called active from +8 up or from −8 down.
For assay [9], the target named is NADPH oxidase 4 (Homo sapiens) (UniProt Q9NPH5). In words: NOX4-dependent H2O2 signal modulators, primary screen, NOX inhibitor project, cell-based, HEK293-NOX4, tetracycline-induced, Amplex Red fluorescence (AID 1160). As to conditions: 45 min, higher = more signal, called active from +8 up or from −8 down.
In assay [10] the target is NADPH oxidase 5 (Homo sapiens) (UniProt Q96PH1). In words: NOX5-dependent H2O2 signal modulators, primary screen, NOX inhibitor project, cell-based, HEK293-NOX5, Amplex Red fluorescence (AID 1161). Particulars: HEK293-NOX5, ionomycin, 45 min, higher = more signal.

The source made the active and inactive calls.

Chain of NADPH oxidase 4 (Homo sapiens) (Q9NPH5 whole entry, looked up): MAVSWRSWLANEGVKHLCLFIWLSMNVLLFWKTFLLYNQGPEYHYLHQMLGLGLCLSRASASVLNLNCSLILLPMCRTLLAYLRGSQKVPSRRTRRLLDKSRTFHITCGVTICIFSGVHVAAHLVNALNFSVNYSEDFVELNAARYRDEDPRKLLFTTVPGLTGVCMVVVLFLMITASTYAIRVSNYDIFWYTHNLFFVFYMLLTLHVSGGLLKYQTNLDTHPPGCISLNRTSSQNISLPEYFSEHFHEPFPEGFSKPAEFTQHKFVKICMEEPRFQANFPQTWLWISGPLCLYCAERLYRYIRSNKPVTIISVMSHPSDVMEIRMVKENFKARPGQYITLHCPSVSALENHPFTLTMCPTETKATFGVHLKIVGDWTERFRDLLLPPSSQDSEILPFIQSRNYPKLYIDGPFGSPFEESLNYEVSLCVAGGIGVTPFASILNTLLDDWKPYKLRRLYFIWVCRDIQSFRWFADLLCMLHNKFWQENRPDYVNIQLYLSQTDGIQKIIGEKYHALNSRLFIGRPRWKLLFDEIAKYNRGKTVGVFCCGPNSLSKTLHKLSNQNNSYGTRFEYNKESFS
Chain of NADPH oxidase 2 (Homo sapiens) (P04839 whole entry, looked up): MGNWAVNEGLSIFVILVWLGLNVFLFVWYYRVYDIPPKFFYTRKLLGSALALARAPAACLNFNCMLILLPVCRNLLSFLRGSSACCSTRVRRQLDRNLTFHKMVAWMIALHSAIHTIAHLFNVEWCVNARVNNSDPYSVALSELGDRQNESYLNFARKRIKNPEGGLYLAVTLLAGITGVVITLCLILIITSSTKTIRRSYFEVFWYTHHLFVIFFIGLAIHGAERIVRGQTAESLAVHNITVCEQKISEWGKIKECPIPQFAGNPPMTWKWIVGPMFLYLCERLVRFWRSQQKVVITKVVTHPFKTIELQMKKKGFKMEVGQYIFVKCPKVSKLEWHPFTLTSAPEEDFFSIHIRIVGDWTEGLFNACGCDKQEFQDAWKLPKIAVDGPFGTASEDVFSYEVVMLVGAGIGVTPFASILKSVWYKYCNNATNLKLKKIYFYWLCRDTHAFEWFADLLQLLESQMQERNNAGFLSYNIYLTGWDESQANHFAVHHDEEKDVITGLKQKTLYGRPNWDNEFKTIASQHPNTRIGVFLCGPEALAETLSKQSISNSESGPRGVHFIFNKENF
Chain of NADPH oxidase 5 (Homo sapiens) (Q96PH1 whole entry, looked up): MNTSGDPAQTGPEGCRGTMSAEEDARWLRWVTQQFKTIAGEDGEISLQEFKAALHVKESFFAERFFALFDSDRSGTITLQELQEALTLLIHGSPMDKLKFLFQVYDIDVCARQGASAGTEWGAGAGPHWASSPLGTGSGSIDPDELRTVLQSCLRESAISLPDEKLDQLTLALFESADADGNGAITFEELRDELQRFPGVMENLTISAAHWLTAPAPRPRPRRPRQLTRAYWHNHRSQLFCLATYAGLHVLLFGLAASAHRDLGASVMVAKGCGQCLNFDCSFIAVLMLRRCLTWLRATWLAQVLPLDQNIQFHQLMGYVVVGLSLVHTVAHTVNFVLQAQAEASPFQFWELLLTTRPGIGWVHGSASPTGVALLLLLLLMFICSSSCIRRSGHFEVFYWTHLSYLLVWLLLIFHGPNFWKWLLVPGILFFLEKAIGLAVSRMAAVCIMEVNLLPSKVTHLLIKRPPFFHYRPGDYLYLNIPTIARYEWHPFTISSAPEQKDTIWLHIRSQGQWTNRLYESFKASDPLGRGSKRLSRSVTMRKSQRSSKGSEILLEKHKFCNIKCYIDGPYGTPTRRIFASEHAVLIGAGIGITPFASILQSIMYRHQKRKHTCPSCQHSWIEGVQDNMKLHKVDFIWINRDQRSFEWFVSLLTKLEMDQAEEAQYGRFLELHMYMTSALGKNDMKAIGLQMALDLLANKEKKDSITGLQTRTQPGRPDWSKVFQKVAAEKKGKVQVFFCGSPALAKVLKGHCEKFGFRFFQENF

On to `COCCCNC(=O)[C@]1(Cc2ccccc2CN=[N+]=[N-])N=C(c2ccc(OCCCO)cc2)O[C@@H]1c1ccccc1`, for which the z-score in assay [1] is 0.65 (inactive); in assay [3], 26.2 (active); in [4], 15.5 (active); in assay [5], 1.28 (inactive); in assay [6], 0.178 (inactive); in assay [7], 1.64. The z-score in assay [8] was -1.94 (inactive); in assay [9], -0.52 (inactive); in assay [10], -1.46. In assay [2], this molecule displayed a composite z-score of -0.184.
In the case of `NC(=O)N1C(=O)C2C(C1=O)C1C=C(CCCO)C2C(c2cccs2)N1Cc1cc2c(cc1Br)OCO2` (stereo not given), the z-score in assay [1] was 0.0978 (inactive); in assay [3] it was 17.7 (active); in assay [4], 2.3 (inactive); in assay [5], 0.865 (inactive); in assay [6], 0.872 (inactive); in [7], 0.413. Besides, the z-score in assay [8] was -0.848 (inactive); in assay [9] it was -0.662 (inactive); in assay [10] it was -1.1. This molecule also yielded a composite z-score in assay [2] of 0.254.
Turning to `C=C[C@H](COC(C)=O)NS(=O)(=O)c1ccc(Br)cc1`, the z-score in [1] was 0.348 (inactive); in assay [3], 0.174 (inactive); in assay [4] it was -0.191 (inactive); in [5], -0.3 (inactive); in [6] it was 0.252 (inactive); in assay [7], 0.16. The z-score was 1.96 (inactive) in assay [8], -0.0653 (inactive) in assay [9] and 0.0573 in assay [10]. Also, in [2], the composite z-score came to 0.0056.
As to `COC(=O)[C@@]1(Cc2ccc(OC)cc2)[C@H]2c3cc(C(=O)N(C)C)n(Cc4ccccc4)c3C[C@H]2CN1C(=O)c1ccccc1`, the z-score was -1.25 (inactive) in [1]; 0.49 (inactive) in assay [3]; 0.194 (inactive) in assay [4]; -1.39 (inactive) in [5]; 0.594 (inactive) in assay [6]; 0.686 in assay [7]. For the same molecule, the z-score in assay [8] is -1.52 (inactive); in assay [9], -1.09 (inactive); in [10], 2.49. The same molecule gave a composite z-score in assay [2] of 0.748.
As to `C=CCOC(=O)[C@H]1[C@@H]2C(=O)O[C@@H](c3ccccc3)[C@@H](c3ccccc3)N2[C@@H](c2ccc(OCCOC(=O)[C@H]3C[C@H]4C(=O)N[C@@H](CCCC[N+](C)(C)C)C(=O)N4[C@H]3c3cccc(OCCO)c3)cc2)[C@]12C(=O)Nc1ccc(I)cc12`, the z-score in [1] is 0.039 (inactive); in assay [3], 3.12 (inactive); in assay [4], 2.53 (inactive); in assay [5] it was 1.58 (inactive); in assay [6], 1.68 (inactive); in assay [7], 0.4. The z-score in assay [8] is 0.822 (inactive); in [9] it was 0.0287 (inactive); in assay [10], 0.14. Moreover, the composite z-score in assay [2] is -0.17.
As for `CN(C)CCCNC(=O)[C@@H]1c2ccccc2C(=O)N(Cc2ccc(OC(F)(F)F)cc2)[C@H]1c1ccc(CO)cc1`, the z-score is 0.532 (inactive) in [1]; 2.04 (inactive) in [3]; 0.81 (inactive) in assay [4]; 3 (inactive) in [5]; 0.891 (inactive) in assay [6]; 0.0342 in assay [7]. Moreover, the z-score in assay [8] was 0.799 (inactive); in [9], 0.237 (inactive); in assay [10], 1.44. This molecule also had a composite z-score in assay [2] of 0.197.
With `COCCCNC(=O)[C@]1(Cc2ccccc2N=[N+]=[N-])N=C(c2ccc(OCCCO)cc2)O[C@@H]1c1ccccc1N=[N+]=[N-]`, the z-score was -0.279 (inactive) in assay [1]; 30.8 (active) in assay [3]; 28.7 (active) in [4]; 1.41 (inactive) in [5]; 7.56 (inactive) in [6]; 0.105 in assay [7]. Also, the z-score in [8] is -1.23 (inactive); in assay [9], 0.567 (inactive); in [10] it was 1.71. For the same molecule, the composite z-score in [2] came to 0.616.
Take `CCCC[C@@H]1C[C@H]1[C@@H](NC(=O)c1cccnc1)c1ccc(-c2ccccc2)cc1`: the z-score in [1] is -2.22 (inactive); in assay [3], 3.12 (inactive); in assay [4], 0.818 (inactive); in assay [5] it was 0.219 (inactive); in assay [6], 0.445 (inactive); in [7], -0.0675. For the same molecule, the results for the z-score in [8], in [9] and in assay [10] were -1.01 (inactive), -1.52 (inactive) and 0.353, respectively. In addition, the composite z-score in assay [2] is -0.105.
As for `CO[C@H]1O[C@H](CO)[C@@H](OC(=O)Nc2ccc(C(F)(F)F)cc2)[C@H](OC(=O)Nc2ccc3c(c2)OCO3)[C@H]1OC(=O)Nc1ccc2c(c1)OCO2`, the z-score in assay [1] was -0.463 (inactive); in [3] it was 7.33 (inactive); in [4], 0.993 (inactive); in assay [5], 0.61 (inactive); in [6], 0.619 (inactive); in [7], -0.388. In addition, the z-score in assay [8] was -4.33 (inactive); in [9] it was -0.99 (inactive); in assay [10] it was -1.82. The molecule further had a composite z-score in assay [2] of 0.662.
`CCOC(=O)C[C@H]1[C@H](OC(=O)c2ccc(C(=O)c3ccccc3)cc2)[C@@H](NC(=O)c2ccc3ccccc3c2)c2cc(OCCCO)ccc2N1C(=O)c1ccccc1`: the z-score in assay [1] is -0.558 (inactive); in assay [3] it was 0.137 (inactive); in [4] it was -0.0012 (inactive); in [5], -0.97 (inactive); in assay [6], 0.189 (inactive); in assay [7], -0.357. Further, the z-score in assay [8] was 0.311 (inactive); in assay [9], 0.945 (inactive); in [10], 1.06. This molecule showed a composite z-score in assay [2] of -0.0134.
For the molecule `CC(C)C(O)C1C=CC2C(=O)N(C)C(=O)C2N1N(c1ccccc1)c1ccccc1` (stereo not given), the z-score in [1] was -0.573 (inactive); in [3], 0.321 (inactive); in assay [4], 0.167 (inactive); in assay [5] it was -0.255 (inactive); in assay [6], 1.05 (inactive); in [7], -1.38. Moreover, the results for the z-score in assay [8], in assay [9] and in assay [10] were -0.71 (inactive), -0.583 (inactive) and -0.828, respectively. The molecule further returned a composite z-score in assay [2] of 0.213.
`C=C(C(=O)CC[C@H](OC(=O)c1cccnc1)c1cccc(OCCO)c1)C(C)C`: the z-score is 0.184 (inactive) in assay [1]; 14.4 (active) in assay [3]; 2.83 (inactive) in [4]; 1.76 (inactive) in assay [5]; 1.04 (inactive) in assay [6]; -0.0915 in assay [7]. The z-score was 0.657 (inactive) in assay [8], -0.0784 (inactive) in [9] and -2.05 in assay [10]. Moreover, in assay [2], the composite z-score was found to be 0.0327.
For `O=C1c2ccccc2[C@](Cc2ccccc2I)(C(=O)NCc2ccccc2)[C@H](c2ccc(CO)cc2)N1C1CCCCC1`, the z-score in assay [1] is 1.28 (inactive); in [3] it was 2.39 (inactive); in assay [4], 0.105 (inactive); in assay [5] it was 0.0371 (inactive); in assay [6], -1.34 (inactive); in [7], 3.43. Moreover, the z-score in assay [8] is 1.65 (inactive); in [9], 0.289 (inactive); in [10] it was 1.35. The molecule further had a composite z-score in assay [2] of 0.254.
Take `CN(C)C(=O)[C@@]1(Cc2ccccc2N=[N+]=[N-])COC(c2ccc(OCCCO)cc2)=N1`: the z-score in [1] was 1.92 (inactive); in assay [3] it was 26.3 (active); in assay [4], 6.99 (inactive); in [5], 3.43 (inactive); in assay [6], 1.23 (inactive); in assay [7], 0.685. Further, the z-score in assay [8] is -1.99 (inactive); in [9] it was -0.103 (inactive); in assay [10], -1.82. This molecule came in with a composite z-score in assay [2] of -0.781.
As for `CC(C)(C)OC(=O)CC[C@@]1(C(=O)O)N=C(c2ccc(OCCCO)cc2)O[C@@H]1c1ccccc1CN=[N+]=[N-]`, the z-score in [1] is 0.648 (inactive); in assay [3], 24.5 (active); in assay [4], 10 (active); in [5] it was -0.0836 (inactive); in [6] it was 1.53 (inactive); in [7] it was 0.0274. The results for the z-score in assay [8], in assay [9] and in [10] were 0.716 (inactive), 0.691 (inactive) and 1.53, respectively. In [2], this molecule registered a composite z-score of 0.479.
In the case of `CN(C)CCCN1C(=O)[C@@]2(c3ccc([N+](=O)[O-])cc3)CC(=O)N(CC34CC5CC(CC(C5)C3)C4)[C@@H]2c2ccc(CO)cc21`, the z-score in assay [1] is 0.388 (inactive); in [3], 2.1 (inactive); in assay [4] it was -0.451 (inactive); in assay [5], 1.27 (inactive); in assay [6], -0.405 (inactive); in [7], 0.299. Besides, the results for the z-score in assay [8], in assay [9] and in assay [10] were -2.29 (inactive), -0.0839 (inactive) and 1.56, respectively. In assay [2], this molecule gave a composite z-score of -0.0662.
Consider `O=C(O)[C@]1(Cc2ccccc2)N=C(c2ccc(OCCCO)cc2)O[C@@H]1c1ccccc1`, for which the z-score in [1] is 0.585 (inactive); in assay [3], 5.03 (inactive); in assay [4] it was -0.125 (inactive); in assay [5] it was -1.2 (inactive); in assay [6], 0.0743 (inactive); in assay [7] it was -0.174. For the same molecule, the results for the z-score in [8], in [9] and in assay [10] were 0.26 (inactive), 0.674 (inactive) and 0.914, respectively. The same molecule yielded a composite z-score in assay [2] of 0.104.
With `CC(C)CNC(=O)[C@@H]1c2ccccc2C(=O)N(Cc2cc(F)cc(C(F)(F)F)c2)[C@H]1c1ccc(CO)cc1`, the z-score was 2.9 (inactive) in assay [1]; 2.62 (inactive) in assay [3]; 0.649 (inactive) in [4]; 1.27 (inactive) in [5]; -0.111 (inactive) in assay [6]; 0.207 in assay [7]. In addition, the results for the z-score in [8], in assay [9] and in assay [10] were -0.453 (inactive), 0.967 (inactive) and 0.52, respectively. The same molecule displayed a composite z-score in assay [2] of 0.0571.
